Experimental data reported in ChEMBL document CHEMBL4513216, “Probing the Open Global Health Chemical Diversity Library for Multistage-Active Starting Points for Next-Generation Antimalarials” (ACS Infect Dis, 2020).
Out of some 69,000 compounds screened, about 8,600 (12%) showed an effect of 50% or more. Shown is part of a subset that was picked to be rich in strong results.

Tested on: Plasmodium berghei
Test: Screen against P. berghei liver stage (PbLuc), transformed with Luciferase, at 10uM
Format: functional, HepG2
Details: tested at 10 uM

Structure (SMILES)	INHIBITION [%]
O=C(c1cccc(F)c1F)N1CCn2c(nnc2C(F)(F)F)C1	34.6
CC1(C2CCN(CC(N)=O)CC2)CN(Cc2ccccc2)C(=O)O1 (centres undefined)	1.5
CC(=O)N[C@@H]1C[C@H](c2ccc(OCCO)cc2)OC2(CCOCC2)C1	18.3
O=C1OCCC1N1CCN(c2cnccn2)CC1 (centres undefined)	3.69
O=C(c1c[nH]c(=O)c(Cl)c1)N1C[C@H]2CC[C@@H](C1)N(Cc1ccccc1)C2	-23.2
CC(=O)c1ccc(N2CCC(CO)(CCOc3ccccc3)CC2)nc1	95.1
NC(=O)c1cnn2c(C3CCN(CCO)CC3)ccnc12	14.55
O=C(NCc1ncc(-c2ccccc2)o1)NC1CCC(O)CC1 (centres undefined)	61.9
CN(C)S(=O)(=O)c1ccc(-c2nc(C#N)c(NC(C)(C)C)o2)o1	16
Cc1occc1C(=O)N1CCC[C@]2(C[C@@H](OCc3ccccn3)CO2)C1	22.9
O=C(CSC1CCc2ccccc2NC1=O)NCc1cccs1 (centres undefined)	3.13
O=C(NC1CCCC1)N1C[C@H]2CN(c3ccccn3)C[C@@]2(C(=O)O)C1	6.27
CO[C@H]1C[C@@H](O)C12CCN(CCCOc1ccc(C(N)=O)cc1)CC2	33.7
Cc1ccc2cccc(C(=O)NCC3CCN(C(C)C)C3)c2n1 (centres undefined)	50.1
CCOc1cc(=O)n2c(c1C(=O)OCc1ccc(OC)cc1)CCCC2	27.6
COCCN(C)C(C(=O)O)c1ccc(F)c(Cl)c1 (centres undefined)	40.3
CCc1cnc2c(c1Nc1cccc(OC)c1)c(=O)n(C)c(=O)n2C	-31
CCc1cc(N(C)Cc2nonc2C)nc(N(C)C)n1	31.7
CNC(=O)CN1CCOCC2(C1)CN(C(=O)CC(C)C)CCO2 (centres undefined)	-3.52
CC(C)(C)c1nnc2n1C(C(=O)N1CCCC1)CC2 (centres undefined)	21.7
Fc1ccc(Nc2ccc(C3CCN(Cc4ncc[nH]4)CC3)nc2)nc1	56.9
Fc1cnc(N2CCOC3(CCN(Cc4ccsc4)CC3)C2)nc1	71.6
O=C(CCc1ccccc1)N1CCC(N2CCNC2=O)CC1	2.61

Structure (SMILES)	INHIBITION [%]
CN(C)S(=O)(=O)N1C[C@H]2CC[C@@H](C1)N(Cc1ccc(F)c(F)c1)C2	0.825
CN(C)C(=O)N1Cc2nnn(CC3CC3)c2C(COCC2CC2)C1 (centres undefined)	-0.284
CCc1nn(C)c(Cl)c1CN1CCC2(C1)CN(C)C(=O)O2 (centres undefined)	-73.7
Cn1cc(C2CCCN2C(=O)CCCc2cccs2)cn1 (centres undefined)	9.14
Nc1nnc(CCNc2ncnc3c2CCN(C(=O)C2CC2)C3)s1	-10.2
OC[C@H]1CN(C2Cc3ccccc3C2)C[C@H]1CN1CCC(O)CC1	29.4
Nc1nccc(N2CCC(Cc3ccccc3Cl)(C(=O)O)CC2)n1	23.5
COc1ccccc1CN1CC[C@]2(C[C@H](OC)CO2)C1	-29.2
CS(=O)(=O)CCCNC1CCCN(Cc2noc(C3CC3)n2)C1 (centres undefined)	19.5
CC1(C)C(C(=O)NCCC2CN(Cc3c[nH]cn3)CCO2)C1(C)C (centres undefined)	55.5
Cc1ccc(C(=O)N2C[C@@H]3COC[C@]3(COc3cccnc3)C2)cn1	23.9
COCCCN(Cc1cnc(-c2cccs2)nc1)C1CCN(C)CC1	13
CN(C)C(=O)COC[C@]12COC[C@H]1CN(CC1CCC1)C2	-11.1
CC(=O)N1CCC(NC(=O)NCc2ncc(-c3ccccc3)o2)CC1	47.1
CSCC[C@H](NC(=O)Cn1ccc2ccc(Cl)cc21)C(=O)O	-30.8
O=C(COc1cccc(F)c1)N1C[C@@H](O)[C@H](N2CCOCC2)C1	32.3
Cc1cc(CN2CCC(N(C)Cc3noc(C4CC4)n3)C2)on1 (centres undefined)	19.5
Cc1nc(C)c(CC(=O)Nc2nnc(C(C)C)s2)c(=O)[nH]1	25.75
CC(C)(C)C(=O)N1CCCC1c1cc(CO)[nH]n1 (centres undefined)	3.585
Cc1[nH]c(=O)[nH]c(=O)c1CN1CCCC(CCc2ccccc2)C1 (centres undefined)	-38.2
OCC1(CCOc2ccccc2)CCN(c2ccc(Cl)cn2)CC1	32.2
N#Cc1cc(F)c(NCc2ccc(F)cc2)c(F)c1	51.7
CCOc1cc(C(=O)N2CCOCC2)cc2occc12	36.6

Structure (SMILES)	INHIBITION [%]
Cc1ccnc(CNC(=O)C2CC(=O)N(CCN(C)C)C2)c1 (centres undefined)	8.41
COCCN1C(=O)[C@@H]2CC[C@H]1CN(c1nccc(C)n1)C2	-39.2
COc1cccc(CN2CCCC3(CCN(C(=O)[C@H]4CCCO4)C3)C2)c1 (some centres undefined)	13.2
CN1CCC(CNC(=O)NCc2ccc(F)cc2)CC1	-33
CCN(CC)Cc1cc(=O)n2c(n1)CN(S(=O)(=O)C1CC1)CCC2	-3.26
CC(C)NC(=O)NC[C@H]1OC[C@@H](NCc2ccccc2O)[C@@H]1O	4.59
CN(Cc1nnc2ccccn12)C(=O)CCC1CCCC1	54.7
COCc1nc(N(C)C)ncc1C(=O)NC(C)C	-1.58
Cn1cc(C2COC3(CCN(C(=O)c4ccn(C)n4)CC3)C2)cn1 (centres undefined)	41.6
COCC(NC1CSCCSC1)c1ccnn1C (centres undefined)	31.2
CCCNC(=O)C1(CC2CC(c3ccccc3OC)=NO2)CCOCC1 (centres undefined)	29.2
O=C(O)c1cnc(N2CC[C@H](N3CCOCC3)[C@H](CCCO)C2)c(Cl)c1	14
CC1(C)[C@H](Cc2cc(CO)on2)C[C@@H]1NCc1ccc(CO)o1	58.5
CN(C)Cc1cn(-c2ccccc2C(=O)NCCC2CCCN2C)cn1 (centres undefined)	10
Cc1cnn(CC(C)NCc2csc(-c3cnn(C)c3)n2)c1 (centres undefined)	47.1
C[C@@H]1CN(CC(C)(C)N2CCOCC2)C[C@@]1(O)C1CC1	54.5
CC(=O)N1CCCCCC1C1CCN(Cc2nnc(C(C)(C)C)o2)CC1 (centres undefined)	66.5
Cc1ccc(NC(=O)CN2CCOCC2)c(F)c1	28
CN(C)C(CNc1c(NCc2ccco2)c(=O)c1=O)c1ccccc1 (centres undefined)	4.48
Cc1ccc(S(=O)(=O)N2CCC(N3CCCCC3)CC2)cc1C	45.4
O=C([C@@H]1CCO[C@@H]2CCN(CC3CCOCC3)C[C@H]21)N1CCCO1	34.4
C=Cc1ccc(CN2C(=O)C3(CCNCC3)Nc3ccccc32)cc1	87.8
O=C(NC1CCN(c2ccc(-c3ccccc3F)nn2)C1)C1CCC1 (centres undefined)	60.8

Structure (SMILES)	INHIBITION [%]
Cn1ccnc(Sc2ccccc2)c1=O	-4.13
Cc1nccc([C@@H]2C[C@@H]3CCN(S(=O)(=O)C4CC4)C[C@H]3O2)n1	-37.9
c1cncc(-c2ccc3c(c2)C2(CC3)CCN(c3nncs3)CC2)c1	76.8
O=C(c1ccncc1)N1CCOC2(COCCN(c3cncnc3)C2)C1 (centres undefined)	37.8
O=C(C1CCOCC1)N1CCc2onc(COc3cccnc3)c2C1	46.2
CCNC(=O)N1CCC(Cc2cccc(C(N)=O)c2)C1 (centres undefined)	10.7
Cn1ncc2c1CCCC2NCc1cccc(C(F)(F)F)c1 (centres undefined)	89.1
O=C(Cc1ccc2c(c1)CCO2)N1CCCCC1Cn1cccn1 (centres undefined)	-35.5
Cc1ccc(C(=O)N2C[C@@H]3CCCO[C@@H]3[C@H](N3CCOCC3)C2)cn1	52.6
O=C(NCC1CCN(Cc2cc3ccccc3[nH]2)C1)C1CCCCC1 (centres undefined)	54.1
Cc1noc(CN2CCN(c3cncc(Cl)n3)CC2)n1	5.05
CCc1csc(C2CCCN(C(=O)c3cnn(CC)c3)C2)n1 (centres undefined)	-19.7
O=C(c1cccnc1)N1CCC[C@]2(C[C@H](Oc3ncccc3F)CO2)C1	-7.59
CN(C)CCN1CCOCC2(C1)CN(Cc1nccs1)CCO2 (centres undefined)	14.1
CC(O)CNC(=O)NCc1ccc(N2CCNC(=O)C2)cc1 (centres undefined)	39.5
CC(=O)c1ccc(-n2ccc3nc(N4CCCC4)ncc3c2=O)cc1	-82.2
CCN(CC1CCOC1)C(=O)Nc1ccc(N2CCCCC2)nc1 (centres undefined)	-8.83
Cc1cc(C2CCCN(Cc3nnc(Cc4ccccc4)o3)C2)n[nH]1 (centres undefined)	17
CCN(CC)C(=O)CSc1nc2nc(C)ccc2o1	-4.76
Cn1ccc(C(=O)NCCOc2ccc3c(c2)OCO3)cc1=O	-3.54
O=C(N1CCCC1)N1CCC2(CCN(Cc3ccccn3)C2=O)C1 (centres undefined)	15.6
CN1CC[C@]2(CN(Cc3cccs3)C[C@H]2c2ccccc2)C1=O	24.9
CN(Cc1nnc(C2CC2)o1)C1CCCN(c2cccnn2)C1 (centres undefined)	-9.76

Structure (SMILES)	INHIBITION [%]
CCS(=O)(=O)N1CCCC(Cc2cnccn2)C1 (centres undefined)	56
COc1ccc(F)c(CN2CCCC3(CCN(C4CCOCC4)C3)C2)c1 (centres undefined)	77.8
Cc1nc(NC(=O)c2c3c(nn2C2CCS(=O)(=O)C2)CCC3)sc1C (centres undefined)	-14.9
CNC(=O)[C@@H]1CN(C(=O)CCOC)C[C@H]1c1ccnc(N2CCCC2)n1	-4.68
CS(=O)(=O)NC1CCN(Cc2coc(-c3ccccc3)n2)CC1	30.4
CC(C)c1cc(NC(=O)CN2CCCC2c2noc(C(C)C)n2)on1 (centres undefined)	52.3
CCn1cncc1CNc1ccc(-c2nc(CC(C)C)no2)cn1	52
Cc1cccnc1CN1CCN(c2noc(-c3ccccc3)n2)CC1	-13.2
Cc1ccc(C(=O)Nc2c(C(=O)N(C)C)nn(C)c2C)cc1	-10.6
Cc1cccc(C(=O)N2CCO[C@H]3[C@H](OCCN(C)C)CC[C@@H]32)n1	54
CCC(Nc1nc(C)nc2onc(C)c12)c1nc(C)c(C)s1 (centres undefined)	70
COCC(=O)N1CCN(S(=O)(=O)c2ccccc2)[C@@H](C(=O)OC)C1	-33
Cc1n[nH]c(C)c1-c1nccnc1CC1CCNC1 (centres undefined)	25
CCN(CC1CCOC1)C(=O)c1ccccc1S(C)(=O)=O (centres undefined)	45.7
CC(CS(C)(=O)=O)N(C(=O)CCc1ccc(Cl)s1)C1CC1 (centres undefined)	31.5
Cc1ccccc1CC1(C(=O)O)CCCN(c2ncccn2)C1 (centres undefined)	8.64
Cc1cnc(C)c(N2CCC(Cc3ccccc3Cl)(C(=O)O)CC2)n1	13.5
CCCSCC(=O)N1C[C@H]2CC[C@@H](C1)N(Cc1ccccn1)C2=O	35.9
Cc1cnn(CC2CCCN2Cc2noc(C(C)C)n2)c1 (centres undefined)	25.6
Cc1ncc(CN2CCC(c3nc4cc(Cl)ccc4o3)CC2)s1	83.3
COc1ncccc1C(=O)NCCn1nc(C)ccc1=O	3.68
Cc1cccc(N2CC(c3nnc(N)s3)CC2=O)c1 (centres undefined)	35
